Results published in PubChem BioAssay (Tox21).
Records with an inconclusive call do not appear. Calls of active or inactive are those of the source. Unless noted, calls follow the shape of the dose curve; as a rule, active = well fitted curve in the direction sought with a large enough effect in the repeat runs; inconclusive = weak or mixed curves; inactive = no such curve, though single readings can be large; an effect the other way counts as inactive or inconclusive.

Legend:
[1] = qHTS assay to identify small molecule agonists of the vitamin D receptor (VDR) signaling pathway - cell viability counter screen (AID 743224); also: series mostly up to about 63 µM; % is scaled to controls: 0 for no effect and ±100 for the full control effect; nearly all actives have a fitted effect of over 50% in size
Procedure, shortened: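 VDR-bla cells, 4 h after plating, exposed to compounds for 16 h at 37C; viability then read in the same wells as CellTiter-Glo luminescence after 30 min at room temperature, following the bla FRET read.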

[2] = qHTS assay to identify small molecule antagonists of the vitamin D receptor (VDR) signaling pathway - cell viability counter screen (AID 743225); also: % is scaled to controls: 0 for no effect and ±100 for the full control effect; nearly all actives have a fitted effect of over 50% in size
Procedure, shortened: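 Read-out: CellTiter-Glo luminescence measured 30 min after reagent addition at room temperature. Cells were VDR-bla HEK 293T exposed 16 h at 37C, 5% CO2, to compound with 3 nM final calcitriol agonist.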

[3] = qHTS assay to identify small molecule agonists of the NFkB signaling pathway - cell viability counter screen (AID 1159515; calls by dose curve; also: series mostly up to about 61 µM; % is scaled to controls: 0 for no effect and ±100 for the full control effect; nearly all actives have a fitted effect of over 55% in size)
Procedure, shortened: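 NFkB-bla ME-180 cells, 2,000/well, plated overnight at 37 C; compound added for 5 hr at 37 C. Viability read in the same wells as the bla reporter, by CellTiter-Glo luminescence after 30 min at room temperature.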

[4] = qHTS assay to identify small molecule agonists of the endoplasmic reticulum stress response signaling pathway (AID 1159516; active = well fitted activation curve with a large enough effect in the signal ratio in the repeat runs, not every such curve was filed as active; the % refers to the signal ratio; also: % is scaled to controls: 0 for no effect and ±100 for the full control effect)
Procedure, shortened: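 CellSensor ESRE-bla HeLa cells, 1,500 per well, plated overnight, then exposed to compounds for 5 hr at 37 C. Beta-lactamase reporter read with LiveBLAzer B/G FRET substrate after 2 hr at room temperature, 405 nm excitation, 460 and 530 nm emission.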

[5] = qHTS assay to identify small molecule agonists of the endoplasmic reticulum stress response signaling pathway - cell viability counter screen (AID 1159517; calls by dose curve;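 also: HeLa cells carrying an ER stress response element beta-lactamase reporter; series mostly up to about 61 µM; % is scaled to controls: 0 for no effect and ±100 for the full control effect; nearly all actives have a fitted effect of over 50% in size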)
Procedure, shortened: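 HeLa cells carrying an ESRE-driven beta-lactamase reporter receive compound for 5 hr at 37 C. Cell viability is then gauged with CellTiter-Glo by luminescence, 30 min at room temperature.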

[6] = qHTS assay to identify small molecule antagonists of the retinoid-related orphan receptor gamma (ROR-gamma) signaling pathway - cell viability counter screen (AID 1159520); also: % is scaled to controls: 0 for no effect and ±100 for the full control effect; nearly all actives have a fitted effect of over 50% in size
Procedure, shortened: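 Cytotoxicity was read from cellular ATP (CellTiter-Glo luminescence) after 16 hr at 37 C with 1 uM doxycycline induction. The inducer was added 2 hr after compound transfer to Tet-on ROR gamma CHO cells.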

[7] = qHTS assay to identify small molecule agonists of the AP-1 signaling pathway - cell viability counter screen (AID 1159525; calls by dose curve; also: nearly all actives have a fitted effect of over 55% in size)
Procedure, shortened: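 Luminescent ATP readout (Cell Titer Glo, 30 min RT), normalised to DMSO and tetra n-octyl ammonium bromide controls. Cells were ME-180 AP-1-bla in 0.5% dialyzed FBS Opti-MEM, with a 5 h, 37 °C compound exposure.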

[8] = qHTS assay to identify small molecule agonists of the AP-1 signaling pathway (AID 1159526; calls by dose curve; also: % is scaled to controls: 0 for no effect and ±100 for the full control effect)
[9] = molecular target: Retinoic acid receptor RXR-alpha (Homo sapiens) (UniProt P19793); experiment: qHTS assay to identify small molecule agonists of the RXR signaling pathway (AID 1159527; calls by dose curve; also: % is scaled to controls: 0 for no effect and ±100 for the full control effect; nearly all actives have a fitted effect of over 35% in size)
Chain of Retinoic acid receptor RXR-alpha (Homo sapiens) (P19793 whole entry, looked up): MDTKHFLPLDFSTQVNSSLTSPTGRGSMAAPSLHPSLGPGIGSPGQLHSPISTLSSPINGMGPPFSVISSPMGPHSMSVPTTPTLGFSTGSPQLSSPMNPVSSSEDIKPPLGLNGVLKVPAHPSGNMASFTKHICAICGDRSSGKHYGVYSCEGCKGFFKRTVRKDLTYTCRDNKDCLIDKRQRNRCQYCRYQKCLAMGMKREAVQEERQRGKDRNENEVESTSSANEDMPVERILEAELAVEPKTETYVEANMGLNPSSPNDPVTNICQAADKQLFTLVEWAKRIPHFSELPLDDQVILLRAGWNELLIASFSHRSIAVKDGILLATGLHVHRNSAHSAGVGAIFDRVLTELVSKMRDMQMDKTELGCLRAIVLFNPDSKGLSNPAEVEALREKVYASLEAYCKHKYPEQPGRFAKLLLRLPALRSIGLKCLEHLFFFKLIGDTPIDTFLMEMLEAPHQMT
Procedure, shortened: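 Read-out: beta-lactamase FRET ratio (405 nm excitation, 460 and 530 nm emission) after 2 hr substrate loading at room temperature. Cells were RXR-alpha-UAS-bla HEK 293T treated with compounds for 16 hr in 2% charcoal-stripped FBS medium.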

[10] = qHTS assay to identify small molecule agonists of the RXR signaling pathway - cell viability counter screen (AID 1159529)
Procedure, shortened: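 HEK 293T RXRa-bla cells, 2% CS-FBS; 5 h settle; cpd 16 h 37 C, 5% CO2; CellTiter-Glo 30 min RT, luminescence. Tetraoctyl ammonium bromide as positive control.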

[11] = qHTS assay to identify small molecule antagonists of the retinoid acid receptor (RAR) signaling pathway - cell viability counter screen (AID 1159551); also: % is scaled to controls: 0 for no effect and ±100 for the full control effect; nearly all actives have a fitted effect of over 35% in size
Procedure, shortened: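 C3RL4 RARE-luciferase cells, 1,000/well, incubated overnight, then dosed with compound plus 1 uM retinol (final). After 6 hr at 37 C, viability read by CellTiter-Glo ATP luminescence following 30 min at room temperature.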

[12] = qHTS assay to identify small molecule antagonists of the estrogen related receptor (ERR) signaling pathway - cell viability counter screen (AID 1224818); also: series mostly up to about 46 µM; % is scaled to controls: 0 for no effect and ±100 for the full control effect
Procedure, shortened: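 ERR cells, 2,000 per well, compound added after 6 h and incubated 17.5 h at 37 C. Viability read by CellTiter-Fluor fluorescence after a further 30 min at 37 C.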

[13] = qHTS assay to identify small molecule antagonists of the estrogen related receptor (ERR) signaling pathway (AID 1224819)
Procedure, shortened: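 ERR reporter cell line (NTP) plated at 2,000 cells/well, settled 6 h at 37C/5% CO2, then exposed to LOPAC compounds for 18 h at 37C. One-Glo luciferase luminescence read after 30 min at room temperature.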

[14] = qHTS assay to identify small molecule agonists of the estrogen related receptor (ERR) signaling pathway (AID 1224820); also: % is scaled to controls: 0 for no effect and ±100 for the full control effect
Procedure, shortened: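 ERR reporter cell line (from NTP), 2,000 cells/well, incubated 6 h before compound addition, then 18 h at 37 C. Luminescence measured 30 min after One-Glo reagent at room temperature.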

[15] = test system: estrogen-related receptor alpha (ERRalpha) with PGC-1alpha coactivator, human; experiment: qHTS assay to identify small molecule antagonists of the estrogen related receptor signaling pathway with the pleiotropic PPARgamma coactivator (PGC) (AID 1224821; calls by dose curve)
Procedure, shortened: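 PGC/ERR reporter cell line, plated 6 h before compound addition, then exposed 18 h at 37 °C. Luciferase activity read by luminescence 30 min after One-Glo addition; decrease indicates antagonism.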

[16] = qHTS assay to identify small molecule antagonists of the estrogen related receptor signaling pathway with the pleiotropic PPARgamma coactivator (PGC) cell viability counter screen (AID 1224822)
Procedure, shortened: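 PGC/ERR cells rested 6 h, then compound-treated 17.5 h at 37 C. CellTiter-Fluor added for 30 min at 37 C, viability measured by fluorescence intensity.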

[17] = qHTS assay to identify small molecule agonists of the estrogen related receptor signaling pathway with the pleiotropic PPARgamma coactivator (PGC) (AID 1224823); also: % is scaled to controls: 0 for no effect and ±100 for the full control effect
Procedure, shortened: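 PGC/ERR reporter cells seeded 6 h, then exposed to compounds (23 nL in DMSO) for 18 h at 37 C. One-Glo luciferase luminescence read after 30 min at room temperature.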

[18] = qHTS assay to identify small molecule antagonists of the retinoic acid receptor (RAR) signaling pathway (AID 1159552)
Procedure, shortened: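 Cells of the C3RL4 line were seeded, incubated overnight, then dosed with compounds in DMSO followed immediately by retinol (1 uM final). Six hours later luciferase detection reagent went in; signal was measured after 30 min at RT.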

[19] = qHTS assay to identify small molecule agonists of the retinoic acid receptor (RAR) signaling pathway (AID 1159553); also: % is scaled to controls: 0 for no effect and ±100 for the full control effect
Procedure, shortened: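 C3RL4 RARE-luciferase cells were seeded at 1,000/well and grown overnight at 37 C, then exposed to compounds for 6 hr at 37 C, 5% CO2. Luciferase reagent was added and luminescence was read after 30 min at room temperature.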

CCCn1cnc2c1c(=O)n(CCCCC(C)=O)c(=O)n2C
inactive: Potency [1] | Potency [2] | Potency [3] | Potency [4] | Potency [5] | Potency [6] | Potency [7] | Potency [8] | Potency [9] | Potency [10] | Potency [11] | outcome [12] | Potency [13] | outcome [14] | Potency [15] | outcome [16] | outcome [17]

N=c1ccn2c(n1)O[C@H]1[C@H](O)[C@@H](CO)O[C@H]12
inactive: Potency [1] | Potency [3] | Potency [4] | Potency [5] | Potency [6] | Potency [7] | Potency [8] | Potency [9] | Potency [10] | Potency [11]

O=C(O)c1ccc(S(=O)(=O)O)cc1C(=O)O
inactive: Potency [1] | Potency [2] | Potency [3] | Potency [4] | Potency [5] | Potency [6] | Potency [7] | Potency [8] | Potency [9] | Potency [10] | Potency [11] | Potency [18] | Potency [19]

COC(C)OC
inactive: Potency [2] | Potency [3] | Potency [4] | Potency [5] | Potency [6] | Potency [7] | Potency [8] | Potency [9] | Potency [10] | Potency [11] | Potency [18] | Potency [19]

O=C1C(O)=C(O)C(=O)C(O)=C1O
inactive: Potency [1] | Potency [2] | Potency [3] | Potency [4] | Potency [5] | Potency [6] | Potency [7] | Potency [8] | Potency [9] | Potency [10] | Potency [11] | Potency [18] | Potency [19]

CCCCCCCC/C=C\CCCCCCCC(=O)OCC
inactive: Potency [1] | Potency [2] | Potency [3] | Potency [4] | Potency [5] | Potency [6] | Potency [7] | Potency [8] | Potency [9] | Potency [10] | Potency [11] | Potency [18] | Potency [19]

CC(C)(C)OCC1CO1 (stereo unspecified)
inactive: Potency [1] | Potency [2] | Potency [3] | Potency [4] | Potency [5] | Potency [6] | Potency [7] | Potency [8] | Potency [9] | Potency [10] | Potency [11] | Potency [19]

O=[N+]([O-])c1ccc(NCCO)c(OCCO)c1
inactive: Potency [1] | Potency [2] | Potency [3] | Potency [4] | Potency [5] | Potency [6] | Potency [7] | Potency [8] | Potency [9] | Potency [10] | Potency [11]

COc1cc2nc(Cl)nc(N)c2cc1OC
inactive: Potency [1] | Potency [2] | Potency [3] | Potency [4] | Potency [5] | Potency [6] | Potency [7] | Potency [8] | Potency [9] | Potency [10] | Potency [11] | Potency [18] | Potency [19]

Nc1cc(C(=O)O)c(O)c(S(=O)(=O)O)c1
inactive: Potency [1] | Potency [2] | Potency [3] | Potency [4] | Potency [5] | Potency [6] | Potency [7] | Potency [8] | Potency [9] | Potency [10] | Potency [11] | Potency [18] | Potency [19]

CCCC(=O)Nc1ccc(O)c(C(C)=O)c1
inactive: Potency [1] | Potency [2] | Potency [3] | Potency [4] | Potency [5] | Potency [6] | Potency [7] | Potency [8] | Potency [9] | Potency [10] | Potency [11]

COc1ccnc(CS(=O)c2nc3ccc(OC(F)F)cc3[nH]2)c1OC (stereo unspecified)
inactive: Potency [1] | Potency [2] | Potency [3] | Potency [4] | Potency [5] | Potency [6] | Potency [7] | Potency [8] | Potency [9] | Potency [10] | Potency [11]

CC(CSC(=O)c1ccccc1)C(=O)N1C[C@@H](Sc2ccccc2)C[C@H]1C(=O)O (stereo partly specified)
inactive: Potency [1] | Potency [2] | Potency [3] | Potency [4] | Potency [5] | activity, negative = cytotoxicity [6] 3.47% [at 19 µM] | viability change, negative = cytotoxic [7] -2.27% [at 15.8 µM] | activation [8] 17.2% [at 15.8 µM] | activation [9] -12.9% [at 15.8 µM] | activity change, negative = cytotoxicity [10] -1.14% [at 15.8 µM] | activity change, negative = cytotoxicity [11] -2.34% [at 19 µM]

O=C(NCC1CN(c2ccc(N3CCOCC3=O)cc2)C(=O)O1)c1ccc(Cl)s1 (stereo unspecified)
inactive: Potency [1] | Potency [2] | Potency [3] | Potency [4] | Potency [5] | Potency [6] | Potency [7] | Potency [8] | Potency [9] | Potency [11] | Potency [18] | Potency [19]

CCO[Si](CCCCl)(OCC)OCC
inactive: Potency [2] | Potency [3] | Potency [4] | Potency [5] | Potency [6] | Potency [7] | Potency [8] | Potency [9] | Potency [11] | Potency [18] | Potency [19]

Cc1c(N)cccc1[N+](=O)[O-]
inactive: Potency [1] | Potency [2] | Potency [3] | Potency [4] | Potency [5] | Potency [6] | Potency [7] | Potency [8] | Potency [10] | Potency [11] | Potency [19]

CCCCCCCN
inactive: Potency [1] | Potency [2] | Potency [3] | Potency [4] | Potency [5] | Potency [6] | Potency [7] | Potency [8] | Potency [9] | Potency [10] | Potency [11]

CCOc1ccc(N=Nc2ccc(/C=C/c3ccc(N=Nc4ccc(OCC)cc4)cc3S(=O)(=O)O)c(S(=O)(=O)O)c2)cc1
inactive: Potency [1] | Potency [2] | Potency [3] | Potency [4] | Potency [5] | Potency [6] | Potency [7] | Potency [8] | Potency [10] | Potency [11] | Potency [18] | Potency [19]

OCCN1CCN(CCCN2c3ccccc3C=Cc3ccccc32)CC1
inactive: Potency [1] | Potency [2] | Potency [3] | Potency [4] | Potency [5] | Potency [6] | Potency [7] | Potency [8] | Potency [9] | Potency [11] | Potency [18] | Potency [19]

c1cc(CCCc2ccncc2)ccn1
inactive: Potency [1] | Potency [2] | Potency [3] | Potency [4] | Potency [5] | Potency [6] | Potency [7] | Potency [8] | Potency [9] | Potency [10] | Potency [11]

C[N+]1(C)CCC(OC(=O)C(O)(c2ccccc2)C2CCCC2)C1 (stereo unspecified)
inactive: Potency [1] | Potency [2] | Potency [3] | Potency [4] | Potency [5] | Potency [6] | Potency [7] | Potency [8] | Potency [10] | Potency [11] | Potency [19]
